Inconclusive results are not listed. Active and inactive are the calls of the source.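 How the source made its calls, unless noted: active means viability at or below 30% in both replicate assays; inconclusive means viability at or below 30% in just one of the two assays; inactive means the rest.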
Columns and labels:
[1] = Her2 expression decrease, cell viability multiplex – SKBR3 breast tumor cells, AlphaScreen, ATP viability, primary screen (AID 461;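 active means Her2 level under about 52% in both replicate screens, with viability over 70% of control, limit read from the data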;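 on Her2 level: lower value means less Her2 protein in the cells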;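 on viability: percent of carrier control wells set as 100% viability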); conditions: SKBR3 Her2 protein level, 18-24 h, measured here: SKBR3 viability, ATP luminescence, at 10 µM
[2] = target: Receptor tyrosine-protein kinase erbB-2 (Homo sapiens) (UniProt P04626); assay: as above; conditions: 18-24 h, at 10 µM, stronger effect = lower value
[3] = reduced viability of SK-BR-3 breast cancer cells – cell-based, 24 h, human, pilot screen (AID 572;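 active means viability at or below 10% of carrier control in both of two separate runs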;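 further: compound exposure lasted between 18 and 24 h rather than exactly 24 h; 100% = carrier-treated control wells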); conditions: SK-BR-3 viability, CellTiter-Glo luminescence, at 10 µM, stronger effect = lower value
[4] = HUVEC growth inhibition – cell-based, human, primary screen (AID 575); conditions: HUVEC proliferation, CellTiter-Glo luminescence, 72 h; at 10 µM; stronger effect = lower value;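 further: 100% = median of untreated cell wells with 0.1% DMSO on each plate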
[5] = H69AR cell proliferation blockers – human, duplicate replicates, primary screen (AID 580;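 active means viability at or under a set limit in both replicates, limit being median viability minus 3 SD, cut at about 48% in these data, passing the limit was not always enough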;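 further: 100% = mean luminescence of untreated wells and 0% = no signal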); conditions: H69AR lung tumor cells viability, ATP luminescence, 72 h; at 10 µM; stronger effect = lower value
[6] = MRP1 drug-resistance reversers in H69AR cells – cell-based, doxorubicin co-treatment, pilot screen (AID 601;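 active means viability loss from added drug above about 55%, and viability with drug at most 40%, in both replicates, limit read from the data, passing the limit was not always enough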); conditions: CellTiter-Glo, 72 h, at 10 µM; for differential viability (reversal): stronger effect = higher value
[7] = yeast transport mutant growth inhibition pilot in 384-well plates, post-Golgi transport modulator project (AID 636; in the data active means inhibition above about 31%); conditions: absorbance 615 nm, about 18 h, stronger effect = higher value
[8] = growth suppression of yeast trafficking mutant, preliminary HTS, modulators of trafficking downstream of Golgi apparatus project, 1536-format plate, OD 615 nm (AID 637; in the data active means inhibition above about 30%); conditions: yeast transport mutant growth, absorbance 615 nm, 18 h; stronger effect = higher value
[9] = S. cerevisiae growth inhibition in permissive medium (OD615), pilot counter-assay for S. cerevisiae lifespan shortening project, permissive growth control (AID 705;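 active means growth inhibition above 25% in both replicates, a cutoff set 3 SD above the mean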); conditions: OD615, 24 h, at 10 µM, stronger effect = higher value
[10] = S. cerevisiae growth inhibition in restrictive medium, OD615, pilot screen, restrictive growth control, yeast lifespan reduction project (AID 706;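 active means growth inhibition above a set limit, 3 SD over mean compound inhibition, in both replicates, cut at about 43% in these data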;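 further: modified DeaD lifespan yeast strain shifted to restrictive glucose medium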); conditions: OD615, 48 h, at 10 µM, stronger effect = higher value
[11] = doxorubicin toxicity protection in MRP-1 cells – H69AR cells, CellTiter-Glo, duplicate, MRP-1 activator project, pilot screen (AID 807;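 active means viability increase at or above a cutoff of the median across tested compounds plus 3 SD, cut at about 8.5% in these data, passing the limit was not always enough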;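 further: compound pretreatment 18-22 h then 72 h combined with doxorubicin; 0% = doxorubicin alone and 100% = vehicle without doxorubicin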); conditions: H69AR viability with doxorubicin, CellTiter-Glo luminescence; at 10 µM; stronger effect = higher value
[12] = viability of HCT116 without oncogenic beta-catenin – human colon tumor cells, pilot screen (AID 823;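 active means cell viability at or below a set limit in both duplicate runs, the limit being the all-compound median minus 4 SD, cut at about 23% in these data, passing the limit was not always enough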;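 further: 0% = wells killed by 20 µM Hyamine and 100% = untreated DMSO cell wells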); conditions: HCT116 beta-catenin knockout viability, CellTiter-Glo, 60 h; at 10 µM; stronger effect = lower value
[13] = viability of PTEN-null HCT116 cells – cell-based, HCT116 clonal line, CellTiter-Glo, pilot screen (AID 824;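 active means viability at or below 27.92% in each of two runs, the all-compound median minus 4 SD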;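 further: 0% = 20 µM Hyamine control and 100% = vehicle cell control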); conditions: HCT116 PTEN-deleted viability, 60 h, at 10 µM, stronger effect = lower value
[14] = RAM pathway blockade in budding yeast – dse1pr::URA3 reporter, 5-FOA selection, pilot screen (AID 869;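 active means inhibition over a set limit, the all-compound mean plus 3 SD, in both replicate runs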;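 further: 0% = DMSO wells with no growth and 100% = 10 µM 1-NA-PP1 with full growth; RAM network block rescues cells from 5-FOA so hits raise OD615 growth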); conditions: S. cerevisiae dse1pr::URA3 5-FOA growth, OD615, 2 d; at 10 µM; stronger effect = higher value; strain carries analog-sensitive mutant Cbk1 kinase
[15] = RAM signaling pathway blockade in yeast – S. cerevisiae, Pdr1DBD-CYC8 efflux-inhibited sensitized strain, primary screen (AID 1298;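 active means RAM network inhibition above 8.4% in each of two replicates, 3 SD over the compound average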;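 further: 0% = DMSO untreated cells without growth and 100% = 10 µM 1-NA-PP1 full growth; higher means more yeast growth rescued from 5-FOA killing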); conditions: S. cerevisiae cbk1-as DSE1-URA3 strain, 5-FOA growth OD615, 2 d; at 50 µM; stronger effect = higher value
[16] = H69AR cells + 2 uM doxorubicin, measured here: viability with 2 uM doxorubicin, stronger effect = lower value
[17] = H69AR cells, compound alone cytotoxicity

Sequence of Receptor tyrosine-protein kinase erbB-2 (Homo sapiens) (P04626 whole entry, looked up): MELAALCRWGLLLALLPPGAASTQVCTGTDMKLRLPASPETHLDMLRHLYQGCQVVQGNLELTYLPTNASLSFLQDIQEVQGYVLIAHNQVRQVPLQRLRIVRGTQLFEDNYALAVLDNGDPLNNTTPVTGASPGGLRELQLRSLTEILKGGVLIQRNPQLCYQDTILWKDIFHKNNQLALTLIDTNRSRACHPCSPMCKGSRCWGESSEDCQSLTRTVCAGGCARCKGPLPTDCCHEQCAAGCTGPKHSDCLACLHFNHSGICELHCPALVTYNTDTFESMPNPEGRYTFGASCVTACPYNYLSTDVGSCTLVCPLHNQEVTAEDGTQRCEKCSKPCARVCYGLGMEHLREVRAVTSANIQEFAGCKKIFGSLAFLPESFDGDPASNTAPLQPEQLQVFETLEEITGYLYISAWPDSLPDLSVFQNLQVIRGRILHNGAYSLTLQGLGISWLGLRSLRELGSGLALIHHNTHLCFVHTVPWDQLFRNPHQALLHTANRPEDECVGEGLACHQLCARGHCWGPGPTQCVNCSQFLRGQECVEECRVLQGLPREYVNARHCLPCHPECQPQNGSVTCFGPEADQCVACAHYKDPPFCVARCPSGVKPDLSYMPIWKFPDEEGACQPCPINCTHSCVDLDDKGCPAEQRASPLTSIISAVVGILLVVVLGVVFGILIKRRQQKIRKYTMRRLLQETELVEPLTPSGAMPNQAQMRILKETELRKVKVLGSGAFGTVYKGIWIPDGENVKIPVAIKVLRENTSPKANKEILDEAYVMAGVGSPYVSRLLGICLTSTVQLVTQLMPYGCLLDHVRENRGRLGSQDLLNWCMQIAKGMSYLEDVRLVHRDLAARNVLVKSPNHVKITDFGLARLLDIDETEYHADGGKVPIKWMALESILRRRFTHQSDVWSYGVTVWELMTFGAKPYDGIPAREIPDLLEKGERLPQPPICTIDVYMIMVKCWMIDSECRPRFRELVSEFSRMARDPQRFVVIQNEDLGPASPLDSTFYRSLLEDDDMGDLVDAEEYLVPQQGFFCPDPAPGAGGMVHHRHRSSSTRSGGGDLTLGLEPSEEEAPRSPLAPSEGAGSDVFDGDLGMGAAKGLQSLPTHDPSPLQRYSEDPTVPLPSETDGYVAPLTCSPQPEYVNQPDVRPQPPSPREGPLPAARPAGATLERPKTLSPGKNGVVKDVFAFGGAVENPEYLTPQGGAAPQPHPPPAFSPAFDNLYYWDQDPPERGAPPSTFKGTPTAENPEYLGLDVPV

SMILES | viability [1] | Her2 level [2] | viability [3] | viability [4] | viability [5] | differential viability (reversal) ([6]; H69AR cells + 2 uM doxorubicin) | viability [6, 16] | viability [6, 17] | inhibition [7] | inhibition [8] | growth inhibition [9] | growth inhibition [10] | viability increase [11] | viability [12] | viability [13] | inhibition [14] | RAM network inhibition [15]
CCn1c(SCC(=O)Nc2ccc(Cl)cc2)nnc1C1CC1 | 92.5% | 95.5% (inactive) | 92.5% (inactive) | 84.2% (inactive) | 74.7% (inactive) | 11.1% (inactive) | 63.7% | 74.7% | -2.27% (inactive) | 1.67% (inactive) | 5.96% (inactive) | 1.14% (inactive) | -4.1% (inactive) | 102% (inactive) | 97.8% (inactive) | 0.85% (inactive) | 3.74% (inactive)
CCOC(=O)N1CCC(NC(=O)C2CCCN(C(=O)c3cc4sccc4n3C)C2)CC1 (stereo not drawn) | 113% | 114% (inactive) | 113% (inactive) | 82.2% (inactive) | 94.8% (inactive) | -0.91% (inactive) | 95.7% | 94.8% | -2.4% (inactive) | -0.83% (inactive) | -18% (inactive) | -12.6% (inactive) | 0.63% (inactive) | 96.7% (inactive) | 95.7% (inactive) | 0.665% (inactive) | 0.11% (inactive)
O=C(O)c1ccc(-c2ccc(O)c(F)c2)cc1 | 94% | 167% (inactive) | 94% (inactive) | 92.8% (inactive) | 82.9% (inactive) | -5.75% (inactive) | 88.6% | 82.9% | -0.4% (inactive) | 1.5% (inactive) | -8.37% (inactive) | 12.1% (inactive) | -2.66% (inactive) | 99.3% (inactive) | 97.4% (inactive) | -0.17% (inactive) | -2.4% (inactive)
COC(=O)C(C)Sc1nnc2n(-c3cccc(C)c3)c(=O)c3c4c(sc3n12)CCCC4 (stereo not drawn) | 87.5% | 112% (inactive) | 87.5% (inactive) | 86.8% (inactive) | 83.1% (inactive) | 64.7% (active) | 18.4% | 83.1% | 2.53% (inactive) | 2% (inactive) | -9.47% (inactive) | 16.4% (inactive) | -1.93% (inactive) | 89.5% (inactive) | 85.5% (inactive) | 0.06% (inactive) | 1.84% (inactive)
COc1ccccc1S(=O)(=O)Cc1ccc(C(=O)N2CCOCC2)o1 | 113% | 98.5% (inactive) | 113% (inactive) | 105% (inactive) | 87.6% (inactive) | -5.08% (inactive) | 92.7% | 87.6% | -2.13% (inactive) | 3.5% (inactive) | 1.17% (inactive) | -2.13% (inactive) | -2.08% (inactive) | 106% (inactive) | 97.9% (inactive) | 1.65% (inactive) | 0.78% (inactive)
Cc1ccc(-c2noc(CN3CCN(c4ccccc4F)CC3)n2)cc1 | 89.5% | 95.5% (inactive) | 89.5% (inactive) | 121% (inactive) | 92.5% (inactive) | -3.02% (inactive) | 95.5% | 92.5% | 1.87% (inactive) | -1.5% (inactive) | 1.99% (inactive) | -1.21% (inactive) | -2.06% (inactive) | 93.3% (inactive) | 92.4% (inactive) | -0.38% (inactive) | 3.79% (inactive)
CCCNC(=O)C1CC(=O)N(c2ccc(OCC(=O)Nc3cc(C)cc(C)c3)cc2)C1 (stereo not drawn) | 112% | 122% (inactive) | 112% (inactive) | 80.5% (inactive) | 95.6% (inactive) | 4.41% (inactive) | 91.2% | 95.6% | -0.53% (inactive) | -4.33% (inactive) | -14.5% (inactive) | -25.6% (inactive) | -4.47% (inactive) | 92% (inactive) | 90.4% (inactive) | 2.06% (inactive) | 4.16% (inactive)
O=C(Nc1ccccc1)C1=C(O)CC(c2ccoc2)CC1=Nc1ccccc1 (stereo not drawn) | 93% | 91% (inactive) | 93% (inactive) | 96.8% (inactive) | 73% (inactive) | -6.7% (inactive) | 79.7% | 73% | 71.4% (active) | 4.59% (inactive) | -11.2% (inactive) | -4.9% (inactive) | -4.69% (inactive) | 69.6% (inactive) | 70.3% (inactive) | 1.05% (inactive) | 2.05% (inactive)
O=C(C1CCC(CNc2c(N3CCCCC3)c(=O)c2=O)CC1)N1CCc2ccccc2C1 (stereo not drawn) | 95% | 93.5% (inactive) | 95% (inactive) | 107% (inactive) | 91.8% (inactive) | 9.49% (inactive) | 82.3% | 91.8% | -0.53% (inactive) | 0% (inactive) | -4.97% (inactive) | -4.18% (inactive) | -3.33% (inactive) | 87.5% (inactive) | 83.2% (inactive) | -0.07% (inactive) | 2.9% (inactive)
